Assay results: PubChem BioAssay (EPA / NIEHS)
Values joined by “and” are separate entries in the source; they are usually repeats but may differ in a detail not shown here. Equal values may be shown once. A structure can be active in one record and inactive in another. Active and inactive are the calls of the source. Rule for the calls: active = hit-call score of the fitted dose curve at least 0.9, where 1 is the maximum; inactive = score below 0.9.

Experiments:
[1] = target: Bile acid receptor (Homo sapiens) (UniProt Q96RI1); test: ATG_IR1_CIS: Attagene CIS-FACTORIAL HepG2 Assay for human Nuclear Receptor Subfamily 1 Group H Member 4 (NR1H4), IR1 submotif (AID 2282946); conditions: IR1 reporter transcription, actives raise or lower the signal
Summary of the method: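 Fluorescence of capillary-separated, HpaI-digested RT-PCR reporter products gave IR1-element mRNA induction in HepG2 cells 24 h after dosing. Endogenous transcription factors drove the cis-regulated reporters; activity was fitted bidirectionally against DMSO.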

[2] = ATG_GRE_CIS: Attagene CIS-FACTORIAL HepG2 Assay for human Glucocorticoid Response Elements (GRE) (AID 2282947); conditions: HepG2 GRE cis-reporter, Attagene multiplex mRNA; actives raise or lower the signal
Summary of the method: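 Fluorescence intensity of reporter-specific cDNA fragments, separated by capillary electrophoresis, provides the signal. Constructs carry cis-regulating promoters in transiently transfected HepG2 liver cells; 24 h incubation; fitting is bidirectional against DMSO.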

[3] = ATG_ISRE_CIS: Attagene CIS-FACTORIAL HepG2 Assay for human Interferon Regulatory Factor 1 (IRF1) binding to an Interferon-Stimulated Response Element (ISRE) (AID 2282948); conditions: HepG2 ISRE cis-reporter (Attagene), mRNA transcription readout; actives raise or lower the signal
Summary of the method: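 Endogenous transcription factor activity read as reporter transcript abundance via RT-PCR and capillary electrophoresis. HepG2 cells transiently transfected, 24 h chemical exposure. Gain or loss fitted against DMSO baseline.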

[4] = ATG_M_32_CIS: Attagene CIS-FACTORIAL HepG2 Assay for M32 Transcription Factor (Internal Marker) (AID 2282949); conditions: HepG2 Attagene cis-factorial M32 reporter, mRNA; actives raise or lower the signal;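 note: background control marker of the multiplexed CIS panel rather than a real target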
Summary of the method: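 HepG2 human liver cells transiently transfected with cis-promoter-driven multiple reporter transcription units, dosed 24 h. Reporter mRNA quantified by RT-PCR, FAM-labelled primer extension, HpaI digest and capillary electrophoresis; bidirectional fit versus DMSO baseline.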

[5] = ATG_M_06_CIS: Attagene CIS-FACTORIAL HepG2 Assay for M06 Transcription Factor (Internal Marker) (AID 2282950); conditions: HepG2 Attagene CIS-FACTORIAL M06 internal marker reporter; actives raise or lower the signal
Summary of the method: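 HepG2 liver cells, 24 h exposure. Reporter transcripts from transfected cis-element constructs quantified by RT-PCR/capillary electrophoresis fluorescence. Bidirectional curve fit against DMSO.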

[6] = target: Hypoxia-inducible factor 1-alpha (Homo sapiens) (UniProt Q16665); test: ATG_HIF1a_CIS: Attagene CIS-FACTORIAL HepG2 Assay for human Hypoxia Inducible Factor 1 (HIF1A) (AID 2282951); conditions: HepG2 Attagene cis-factorial HIF1a reporter transcription; actives raise or lower the signal
Summary of the method: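 Endogenous-TF cis reporter readout, human HepG2 cells, 24 h incubation; mRNA detected via RT-PCR and capillary electrophoresis fluorescence; DMSO-normalised bidirectional fitting.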

[7] = target: Hepatocyte nuclear factor 6 (Homo sapiens) (UniProt Q9UBC0); test: ATG_HNF6_CIS: Attagene CIS-FACTORIAL HepG2 Assay for human Hepatocyte Nuclear Factor 6 (HNF6) (AID 2282952); conditions: HepG2 Attagene cis-factorial HNF6 reporter transcription; actives raise or lower the signal
Summary of the method: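 Using cis-element reporters in HepG2 liver cells, the assay tracks endogenous factor-driven transcription 24 h post-dosing. Signal comes from 6-FAM-labelled, HpaI-digested RT-PCR fragments, with gain or loss scored against DMSO.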

[8] = target: Heat shock factor protein 1 (Homo sapiens) (UniProt Q00613); test: ATG_HSE_CIS: Attagene CIS-FACTORIAL HepG2 Assay for human Heat Shock Transcription Factor 1 (HSE) (AID 2282953); conditions: HepG2 HSE cis-reporter, Attagene RNA transcription; actives raise or lower the signal
Summary of the method: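 Endogenous transcription factor activity captured via cis-promoter reporter units transfected into HepG2; treatment lasted 24 h. Fluorescence intensity of reporter fragments analysed with bidirectional curve fitting, DMSO baseline.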

[9] = ATG_MRE_CIS: Attagene CIS-FACTORIAL HepG2 Assay for human Metal Responsive Element (MRE) (AID 2282954); conditions: HepG2 MRE cis-reporter transcription, Attagene multiplex; actives raise or lower the signal
Summary of the method: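 Measured here is mRNA induction from an MRE cis-element reporter in HepG2 after 24 h, quantified by fluorescence of labelled RT-PCR products on capillary electrophoresis; gain- and loss-of-signal fits use DMSO as baseline.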

[10] = target: Paired box protein Pax-6 (Homo sapiens) (UniProt P26367); test: ATG_Pax6_CIS: Attagene CIS-FACTORIAL HepG2 Assay for human Paired Box 6 (PAX6) (AID 2282956); conditions: HepG2 CIS-FACTORIAL PAX6 reporter transcription, RNA readout; actives raise or lower the signal
Summary of the method: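 Read-out is reporter transcript level, measured by RT-PCR with fluorescent primer extension and capillary electrophoresis after 24 h dosing of transfected HepG2 cells. Activity in either direction fitted relative to DMSO control.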

[11] = ATG_PXRE_CIS: Attagene CIS-FACTORIAL HepG2 Assay for human Pregnane X Receptor Element (PXRE) (AID 2282957); conditions: HepG2 Attagene CIS-FACTORIAL PXRE reporter, mRNA; actives raise or lower the signal
Summary of the method: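 Using HepG2 transfected with multiple reporter transcription units, endogenous factor-driven transcription was scored as reporter mRNA after 24 h exposure.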

[12] = ATG_PPRE_CIS: Attagene CIS-FACTORIAL HepG2 Assay for human Peroxisome Proliferator-activated Response Element (PPRE) (AID 2282958); conditions: HepG2 PPRE cis-element reporter, Attagene transcription factor profiling; actives raise or lower the signal
Summary of the method: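 After human HepG2 hepatoma cells were transiently transfected with cis-promoter reporter constructs, they were exposed to test chemicals for 24 hours. Reporter RNA was then reverse-transcribed, PCR-amplified, FAM-labeled, HpaI-digested and quantified by capillary electrophoresis.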

[13] = ATG_RORE_CIS: Attagene CIS-FACTORIAL HepG2 Assay for human RAR-related Orphan Receptor Element (RORE) (AID 2282959); conditions: HepG2 Attagene cis-factorial RORE reporter, mRNA; actives raise or lower the signal
Summary of the method: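 Measured here: transcript induction of a cis-regulated reporter in HepG2 cells transiently transfected via FuGene 6. After 24 h, RNA was processed by RT-PCR and fluorescent capillary electrophoresis; DMSO defined baseline activity.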

[14] = ATG_Sox_CIS: Attagene CIS-FACTORIAL HepG2 Assay for human SRY-box transcription factor (SOX) (AID 2282960); conditions: HepG2 Attagene cis-factorial SOX reporter, mRNA; actives raise or lower the signal
Summary of the method: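 Using transiently transfected HepG2 cells, reporter transcription driven by cis elements was assessed 24 h after dosing. Signal was fluorescence of capillary-separated RT-PCR products, with DMSO defining baseline activity.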

[15] = target: Transcription factor Sp1 (Homo sapiens) (UniProt P08047); test: ATG_Sp1_CIS: Attagene CIS-FACTORIAL HepG2 Assay for human Specificity Protein 1 (Sp1) (AID 2282961); conditions: HepG2 Sp1 cis-reporter transcription, actives raise or lower the signal
Summary of the method: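 After transient transfection of HepG2 cells with cis-promoter reporter units and 24 h chemical treatment, reporter transcripts were quantified by RT-PCR and capillary electrophoresis fluorescence. Gain- and loss-of-signal fitted against DMSO.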

[16] = target: Signal transducer and activator of transcription 3 (Homo sapiens) (UniProt P40763); test: ATG_STAT3_CIS: Attagene CIS-FACTORIAL HepG2 Assay for human Signal Transducer and Activator of Transcription 3 (STAT3) (AID 2282963); conditions: HepG2, Attagene cis-factorial STAT3 reporter transcription; actives raise or lower the signal
Summary of the method: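 Fluorescence intensity of 6-FAM-labelled reporter fragments, separated by capillary electrophoresis after RT-PCR, gave the signal. Cells were HepG2 transfected with cis-element reporter units and treated 24 h; fitting was bidirectional relative to DMSO.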

[17] = ATG_TA_CIS: Attagene CIS-FACTORIAL HepG2 Assay for human TA Basal Promoter (AID 2282964); conditions: HepG2 Attagene CIS-factorial TA basal promoter reporter; actives raise or lower the signal
Summary of the method: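 Fluorescence from labelled RT-PCR reporter fragments, separated by capillary electrophoresis, gives the signal. Cells: HepG2 transiently carrying multiple reporter units, 24 h chemical dosing. Gain or loss relative to DMSO.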

[18] = ATG_TCF_b_cat_CIS: Attagene CIS-FACTORIAL HepG2 Assay for human T-Cell-Factor with beta-catenin (TCF/b-cat) (AID 2282965); conditions: HepG2 TCF/beta-catenin cis-reporter transcription, actives raise or lower the signal
Summary of the method: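 HepG2, transient MRTU transfection, cis-element-driven reporters (endogenous TFs). 24 h compound exposure. Readout: reporter mRNA by RT-PCR + 6-FAM primer extension, HpaI digest, capillary electrophoresis. Gain/loss fit vs DMSO baseline.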

[19] = ATG_PBREM_CIS: Attagene CIS-FACTORIAL HepG2 Assay for human Phenobarbital-responsive Enhancer Module (PBREM) (AID 2282955); conditions: HepG2 PBREM cis-reporter, Attagene multiplexed transcription; actives raise or lower the signal
Summary of the method: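 Readout: reporter mRNA, fluorescent RT-PCR fragments separated by capillary electrophoresis. System: HepG2 transiently transfected with cis-regulated reporter units. Exposure: 24 h. Analysis: bidirectional, DMSO baseline.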

[20] = ATG_SREBP_CIS: Attagene CIS-FACTORIAL HepG2 Assay for human Sterol Regulatory Element Binding (SREBP) (AID 2282962); conditions: HepG2 Attagene cis-factorial SREBP reporter, mRNA; actives raise or lower the signal
Summary of the method: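 Endogenous SREBP activity read as cis-element-driven reporter transcript in transiently transfected HepG2, 24 h post-dosing; quantified via RT-PCR plus capillary electrophoresis of fluorescent fragments. Gain or loss of signal fitted relative to DMSO baseline.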

Measured: AC50

Bile acid receptor (Homo sapiens), sequence (Q96RI1 whole entry, looked up): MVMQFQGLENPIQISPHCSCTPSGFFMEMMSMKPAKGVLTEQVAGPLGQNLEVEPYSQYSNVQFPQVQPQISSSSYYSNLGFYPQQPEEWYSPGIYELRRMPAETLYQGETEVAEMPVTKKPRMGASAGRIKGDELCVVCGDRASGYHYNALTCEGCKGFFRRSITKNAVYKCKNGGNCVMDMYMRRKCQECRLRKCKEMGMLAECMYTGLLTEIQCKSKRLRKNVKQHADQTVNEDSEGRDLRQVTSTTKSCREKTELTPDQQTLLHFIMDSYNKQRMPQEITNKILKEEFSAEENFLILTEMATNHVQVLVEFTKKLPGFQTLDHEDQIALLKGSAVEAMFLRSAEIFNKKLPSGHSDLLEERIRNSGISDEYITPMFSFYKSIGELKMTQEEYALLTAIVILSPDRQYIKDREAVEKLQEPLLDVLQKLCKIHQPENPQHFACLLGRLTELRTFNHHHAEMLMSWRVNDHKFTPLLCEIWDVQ
Hypoxia-inducible factor 1-alpha (Homo sapiens), sequence (Q16665 whole entry, looked up): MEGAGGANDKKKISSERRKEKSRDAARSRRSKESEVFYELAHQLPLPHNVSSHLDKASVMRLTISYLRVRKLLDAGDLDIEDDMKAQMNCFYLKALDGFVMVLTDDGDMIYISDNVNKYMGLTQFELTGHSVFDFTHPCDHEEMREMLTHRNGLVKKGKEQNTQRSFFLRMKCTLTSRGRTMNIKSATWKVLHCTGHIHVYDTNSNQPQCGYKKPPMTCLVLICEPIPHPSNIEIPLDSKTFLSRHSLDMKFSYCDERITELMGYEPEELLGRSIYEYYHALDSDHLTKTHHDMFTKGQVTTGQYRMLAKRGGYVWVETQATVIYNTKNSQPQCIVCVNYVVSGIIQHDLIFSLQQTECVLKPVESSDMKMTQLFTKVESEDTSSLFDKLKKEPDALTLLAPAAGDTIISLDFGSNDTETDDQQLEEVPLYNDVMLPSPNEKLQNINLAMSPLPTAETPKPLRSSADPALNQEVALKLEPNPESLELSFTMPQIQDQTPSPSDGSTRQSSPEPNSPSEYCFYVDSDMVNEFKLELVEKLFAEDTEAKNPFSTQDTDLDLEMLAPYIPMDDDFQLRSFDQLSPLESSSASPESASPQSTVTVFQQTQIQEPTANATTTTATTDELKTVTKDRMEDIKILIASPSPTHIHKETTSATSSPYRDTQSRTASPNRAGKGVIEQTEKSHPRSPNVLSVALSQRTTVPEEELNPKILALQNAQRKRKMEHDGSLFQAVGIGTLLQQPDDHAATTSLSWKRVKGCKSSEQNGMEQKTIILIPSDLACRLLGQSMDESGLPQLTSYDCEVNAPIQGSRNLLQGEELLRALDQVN
Signal transducer and activator of transcription 3 (Homo sapiens), sequence (P40763 whole entry, looked up, the tested form may be a part): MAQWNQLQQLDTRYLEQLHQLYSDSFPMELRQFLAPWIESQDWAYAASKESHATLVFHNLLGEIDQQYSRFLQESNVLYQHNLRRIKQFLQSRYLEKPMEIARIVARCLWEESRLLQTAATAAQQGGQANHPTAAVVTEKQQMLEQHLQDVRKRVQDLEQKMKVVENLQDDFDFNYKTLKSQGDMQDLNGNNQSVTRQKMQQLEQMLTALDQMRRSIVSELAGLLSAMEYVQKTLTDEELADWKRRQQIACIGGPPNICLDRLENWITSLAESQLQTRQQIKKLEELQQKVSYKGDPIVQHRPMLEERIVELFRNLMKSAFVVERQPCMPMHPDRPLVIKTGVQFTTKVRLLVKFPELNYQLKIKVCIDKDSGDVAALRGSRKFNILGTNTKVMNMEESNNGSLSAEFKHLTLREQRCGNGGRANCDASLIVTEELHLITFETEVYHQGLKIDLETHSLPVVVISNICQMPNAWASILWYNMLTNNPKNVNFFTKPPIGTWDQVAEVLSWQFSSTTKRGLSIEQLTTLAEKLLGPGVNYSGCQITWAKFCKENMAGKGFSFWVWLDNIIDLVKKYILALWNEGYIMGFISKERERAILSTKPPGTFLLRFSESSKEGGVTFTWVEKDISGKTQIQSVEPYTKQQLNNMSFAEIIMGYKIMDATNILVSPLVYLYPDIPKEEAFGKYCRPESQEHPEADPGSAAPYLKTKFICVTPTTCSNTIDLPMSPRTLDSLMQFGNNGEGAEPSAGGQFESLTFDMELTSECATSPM
Hepatocyte nuclear factor 6 (Homo sapiens), sequence (Q9UBC0 whole entry, looked up, the tested form may be a part): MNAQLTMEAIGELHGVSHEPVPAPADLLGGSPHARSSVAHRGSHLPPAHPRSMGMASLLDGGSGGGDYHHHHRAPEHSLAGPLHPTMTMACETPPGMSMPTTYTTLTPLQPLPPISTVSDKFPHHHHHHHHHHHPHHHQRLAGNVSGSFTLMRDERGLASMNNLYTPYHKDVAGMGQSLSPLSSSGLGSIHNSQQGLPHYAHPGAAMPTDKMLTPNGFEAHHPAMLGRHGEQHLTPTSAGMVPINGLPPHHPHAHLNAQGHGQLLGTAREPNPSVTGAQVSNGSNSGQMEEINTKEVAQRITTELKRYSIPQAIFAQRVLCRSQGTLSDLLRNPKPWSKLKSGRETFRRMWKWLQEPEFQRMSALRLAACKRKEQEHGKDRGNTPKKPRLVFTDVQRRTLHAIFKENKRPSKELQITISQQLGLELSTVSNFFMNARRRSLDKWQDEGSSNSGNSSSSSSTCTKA
Paired box protein Pax-6 (Homo sapiens), sequence (P26367 whole entry, looked up): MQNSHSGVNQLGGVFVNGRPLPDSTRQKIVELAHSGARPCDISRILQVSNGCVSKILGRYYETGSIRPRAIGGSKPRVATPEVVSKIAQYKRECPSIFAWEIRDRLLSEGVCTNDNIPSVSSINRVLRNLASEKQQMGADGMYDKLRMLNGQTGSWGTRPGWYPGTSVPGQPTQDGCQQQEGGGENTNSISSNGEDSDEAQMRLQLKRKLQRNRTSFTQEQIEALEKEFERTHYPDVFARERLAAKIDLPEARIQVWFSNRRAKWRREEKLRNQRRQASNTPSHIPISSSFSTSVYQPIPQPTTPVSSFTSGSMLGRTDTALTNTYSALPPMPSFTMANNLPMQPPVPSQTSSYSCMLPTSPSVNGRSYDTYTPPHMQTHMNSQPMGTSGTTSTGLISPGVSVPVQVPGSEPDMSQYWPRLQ
Heat shock factor protein 1 (Homo sapiens), sequence (Q00613 whole entry, looked up, the tested form may be a part): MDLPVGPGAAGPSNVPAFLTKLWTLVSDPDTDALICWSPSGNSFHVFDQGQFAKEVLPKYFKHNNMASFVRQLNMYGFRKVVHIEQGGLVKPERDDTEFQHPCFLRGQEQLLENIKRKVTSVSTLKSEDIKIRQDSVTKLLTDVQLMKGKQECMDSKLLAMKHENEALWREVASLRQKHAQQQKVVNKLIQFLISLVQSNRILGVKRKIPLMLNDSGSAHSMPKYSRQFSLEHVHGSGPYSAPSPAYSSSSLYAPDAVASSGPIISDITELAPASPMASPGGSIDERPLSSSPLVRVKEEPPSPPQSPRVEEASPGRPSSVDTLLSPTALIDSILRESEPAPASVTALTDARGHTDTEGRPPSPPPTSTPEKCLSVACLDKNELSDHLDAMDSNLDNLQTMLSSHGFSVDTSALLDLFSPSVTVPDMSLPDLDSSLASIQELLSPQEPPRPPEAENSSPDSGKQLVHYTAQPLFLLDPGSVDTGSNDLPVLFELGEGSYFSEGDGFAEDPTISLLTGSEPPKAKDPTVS
Transcription factor Sp1 (Homo sapiens), sequence (P08047 whole entry, looked up): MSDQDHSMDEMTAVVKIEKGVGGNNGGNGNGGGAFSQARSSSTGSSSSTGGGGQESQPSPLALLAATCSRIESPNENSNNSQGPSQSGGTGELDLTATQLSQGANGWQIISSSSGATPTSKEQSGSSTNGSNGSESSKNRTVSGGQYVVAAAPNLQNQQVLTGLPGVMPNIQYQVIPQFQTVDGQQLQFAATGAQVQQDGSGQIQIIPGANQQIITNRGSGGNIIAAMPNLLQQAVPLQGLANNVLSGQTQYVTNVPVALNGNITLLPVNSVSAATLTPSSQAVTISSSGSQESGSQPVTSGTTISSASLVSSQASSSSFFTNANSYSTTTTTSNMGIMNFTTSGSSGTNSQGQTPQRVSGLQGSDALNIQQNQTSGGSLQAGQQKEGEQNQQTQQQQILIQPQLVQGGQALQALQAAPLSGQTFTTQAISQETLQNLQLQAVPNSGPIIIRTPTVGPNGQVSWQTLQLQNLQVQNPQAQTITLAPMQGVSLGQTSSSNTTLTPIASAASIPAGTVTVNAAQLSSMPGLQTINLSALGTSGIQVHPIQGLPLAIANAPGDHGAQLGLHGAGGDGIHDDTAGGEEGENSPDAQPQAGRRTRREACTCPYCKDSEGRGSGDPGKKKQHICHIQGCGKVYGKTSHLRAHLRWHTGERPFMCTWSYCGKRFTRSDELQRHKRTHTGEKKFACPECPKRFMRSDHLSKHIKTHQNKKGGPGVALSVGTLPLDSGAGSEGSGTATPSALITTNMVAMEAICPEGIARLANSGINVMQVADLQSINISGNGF

CCSC(=O)N(CC)C1CCCCC1
active: [11] 12.3 µM
not listed: [19] | [20]
inactive: all other assays above

CC(C)(c1ccccc1)c1ccc(O)cc1
inactive: [1] | [2] | [3] | [4] | [5] | [6] | [7] | [8] | [9] | [10] | [12] | [13] | [14] | [15] | [16] | [17] | [18]
active: [1] 33.4 µM | [2] 51.3 µM | [6] 52.5 µM and 12.7 µM | [8] 54.7 µM | [9] 33.4 µM and 52.1 µM and 43.1 µM | [10] 52.3 µM and 39.5 µM | [11] 2.59 µM [middle of 4 runs] | [12] 22.6 µM and 33.4 µM | [13] 48.9 µM | [14] 50.8 µM | [15] 51.9 µM and 53.1 µM | [16] 55.9 µM and 54.6 µM | [17] 54 µM | [18] 39.9 µM and 54.5 µM

CC1=C2C[C@H]3[C@@H](CC=C4C[C@@H](O)CC[C@@]43C)[C@@H]2CC[C@]12O[C@@H]1C[C@H](C)CN[C@H]1[C@H]2C
active: [1] 8.12 µM | [9] 16.1 µM | [10] 13.5 µM | [13] 12.9 µM | [15] 12.8 µM | [17] 12.7 µM
inactive: all other assays above

CC(c1ccc(O)cc1)(c1ccc(O)cc1)c1ccc(O)cc1
active: [1] 11.1 µM | [3] 16.1 µM | [6] 13.8 µM | [7] 18.6 µM | [9] 13.5 µM | [10] 11.1 µM | [11] 0.575 µM | [13] 11.1 µM | [15] 19.6 µM | [17] 17.3 µM | [18] 11.9 µM
inactive: [2] | [4] | [5] | [8] | [12] | [14] | [16]

C=CC(N)=O
active: [6] 26 µM | [11] 34 µM
not listed: [1] | [12] | [19] | [20]
inactive: all other assays above

CCOCCOC(C)=O
not listed: [1] | [19]
inactive: all other assays above
